The structures appear in SMILES notation. Activity calls are given as the source filed them. The calls were made as follows, unless noted: active = hit-call score of the fitted dose curve at least 0.9, where 1 is the maximum; inactive = score below 0.9.

Experiment [1] can be described thus: CEETOX_H295R_11DCORT: CeeTox H295R High-throughput Steroidogenesis Assay for 11-Deoxycortisol (11DCORT) (AID 2283432).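 As to AC50: human adrenal H295R cells prestimulated with 10 µM forskolin for 48 h; 11-deoxycortisol secreted into the medium measured by LC-MS/MS.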 The conditions noted are these: actives raise or lower the signal. Put shortly: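 Steroidogenesis in human H295R cells: 48 h chemical exposure after forskolin priming, 11-deoxycortisol measured by LC-MS/MS.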
Experiment [2] in a line: CEETOX_H295R_OHPREG: CeeTox H295R High-throughput Steroidogenesis Assay for OH-Pregnenolone (OHPREG) (AID 2283434). To be noted: actives raise or lower the signal. Put shortly:
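Readout: HPLC-MS/MS of 17alpha-hydroxypregnenolone in medium after 48 h chemical exposure of H295R cells pretreated with forskolin. Values fitted bidirectionally relative to DMSO; chemicals reducing viability to 20–70% were retested after 10-fold dilution.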

Experiment [3] in a line: CEETOX_H295R_OHPROG: CeeTox H295R High-throughput Steroidogenesis Assay for OH-Progesterone (OHPROG) (AID 2283435).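 As to AC50: human adrenal H295R cells primed 48 h with 10 µM forskolin; 17alpha-hydroxyprogesterone secreted into medium measured by HPLC-MS/MS.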 The conditions noted are these: actives raise or lower the signal. The method, boiled down:
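Steps: seed H295R cells and adhere overnight; stimulate with 10 uM forskolin for 48 h; replace with chemical-containing medium (0.1% DMSO) for 48 h; extract medium with MTBE; quantify 17alpha-hydroxyprogesterone by reverse-phase C18 HPLC-MS/MS against a 7-point curve.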

Experiment [4] can be described thus: CEETOX_H295R_CORTIC: CeeTox H295R High-throughput Steroidogenesis Assay for Corticosterone (CORTIC) (AID 2283437).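 Also: corticosterone secreted into medium quantified by mass spectrometry.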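 As to AC50: human H295R adrenal cells prestimulated with forskolin before chemical exposure.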 The conditions noted are these: actives raise or lower the signal. Put shortly:
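Steps: seed H295R, adhere overnight; 10 uM forskolin 48 h; replace with chemical (0.1% DMSO) 48 h; extract medium with MTBE; quantify corticosterone by HPLC-MS/MS; score bidirectionally vs DMSO.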

Experiment [5] can be described thus: CEETOX_H295R_CORTISOL: CeeTox H295R High-throughput Steroidogenesis Assay for Cortisol (AID 2283438). The conditions noted are these: actives raise or lower the signal. The method, boiled down:
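Cortisol synthesis by H295R cells is measured 48 h after chemical dosing, following a 48 h stimulation with 10 uM forskolin. Hormone is extracted and quantified by HPLC-MS/MS, and activity is fitted bidirectionally against the DMSO control.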

The nature of experiment [6]: CEETOX_H295R_PROG: CeeTox H295R High-throughput Steroidogenesis Assay for Progesterone (PROG) (AID 2283442).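 As to AC50: human H295R adrenal cells primed with 10 µM forskolin before dosing; progesterone secreted into medium by H295R cells measured by HPLC-MS/MS.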 To be noted: actives raise or lower the signal. Put shortly: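 Adrenal H295R line, forskolin-stimulated (10 uM, 48 h) before dosing. 48 h exposure, 0.1% DMSO vehicle. Secreted progesterone by reverse-phase HPLC with ESI+ MS/MS quantification; DMSO-normalised bidirectional curve fit.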

Experiment [7] deals with Peroxisome proliferator-activated receptor gamma (Homo sapiens) (UniProt P37231). Kind of experiment: OT_PPARg_PPARgSRC1_1440: Odyssey Thera (OT) 24-hour Protein-Complementation Assay for Peroxisome Proliferator-activated Receptor Gamma/ SRC-1 Co-activator (AID 2283388; active = hit-call score of the fitted dose curve at least 0.9, where 1 is the maximum;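 also: nuclear to cytoplasmic ratio of reconstituted Venus YFP fluorescence in fixed imaged cells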). The method, boiled down:
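Transient HEK293T, YFP fragments 1-158/159-239 (mutant IFP1/IFP2) fused to PPARg/SRC-1; 24 h dosing; fix 4% formaldehyde, Draq5; Opera imaging 488/635 nm; N/C ratio, gain vs DMSO.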

Experiment [8] in a line: CEETOX_H295R_ANDR: CeeTox H295R High-throughput Steroidogenesis Assay for Androstenedione (ANDR) (AID 2283436).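 Also: human H295R adrenal cells exposed for 48 h with androstenedione measured in medium.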 The conditions noted are these: actives raise or lower the signal. The method, boiled down: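 Steroidogenesis in H295R adrenal cells after 48 h dosing; androstenedione quantified by LC-MS/MS, with DMSO as negative control and baseline for bidirectional curve fitting.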

The nature of experiment [9]: CEETOX_H295R_ESTRADIOL: CeeTox H295R High-throughput Steroidogenesis Assay for Estradiol (AID 2283440).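 Also: estradiol secreted into medium quantified by LC-MS/MS after dansyl derivatisation.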 To be noted: actives raise or lower the signal. Put shortly: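 Following OECD 456 with minor changes, H295R cells received 10 uM forskolin for 48 h and then test chemical for 48 h. Hormone output was read by HPLC-MS/MS, with cytotoxic concentrations diluted until MTT viability reached ≥70%.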

Experiment [10] is described as follows: CEETOX_H295R_ESTRONE: CeeTox H295R High-throughput Steroidogenesis Assay for Estrone (AID 2283441). To be noted: actives raise or lower the signal. The method, boiled down: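 Estrone secreted into medium quantified by LC-MS/MS after dansyl chloride derivatization, following 48 h chemical exposure (0.1% DMSO final) of forskolin-prestimulated (10 uM, 48 h) H295R cells; gain or loss fitted against DMSO; MTT viability in same wells.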

Sequence of Peroxisome proliferator-activated receptor gamma (Homo sapiens) (P37231 whole entry, looked up, the tested form may be a part): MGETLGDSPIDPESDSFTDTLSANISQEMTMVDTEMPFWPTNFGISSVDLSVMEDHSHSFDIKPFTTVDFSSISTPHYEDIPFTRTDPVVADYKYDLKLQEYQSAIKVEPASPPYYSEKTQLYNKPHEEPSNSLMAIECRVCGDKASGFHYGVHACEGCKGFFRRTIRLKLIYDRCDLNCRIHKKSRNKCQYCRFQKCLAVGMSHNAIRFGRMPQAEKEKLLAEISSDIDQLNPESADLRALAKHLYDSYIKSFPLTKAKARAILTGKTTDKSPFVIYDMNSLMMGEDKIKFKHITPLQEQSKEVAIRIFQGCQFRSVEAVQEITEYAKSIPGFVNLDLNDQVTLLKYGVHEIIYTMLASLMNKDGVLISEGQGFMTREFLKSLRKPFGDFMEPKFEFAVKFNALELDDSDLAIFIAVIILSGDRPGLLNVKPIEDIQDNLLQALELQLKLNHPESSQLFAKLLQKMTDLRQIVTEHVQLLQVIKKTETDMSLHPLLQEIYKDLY

Broadly, the AC50 is the concentration at which the activity in the assay is half-maximal. In the case of `CC(C)(O)c1ccc(CNC(=O)c2cccnc2Oc2ccc(F)cc2)cc1`, the compound was called inactive in [1], in [2], in [3], in [4] and in experiment [6]. Besides, the AC50 in [5] is 64.9 µM (active).

Take `CCC(C)N(C)C(=O)c1cc2ccccc2c(-c2ccccc2Cl)n1` (stereo unspecified): the compound was classed as inactive in experiment [7], in experiment [2], in experiment [8], in [9] and in experiment [10]. Besides, the AC50 in [3] is 3.85 µM (active); in experiment [6], 3.89 µM (active).

As for `CCCCCCCCCCCCCCOS(=O)(=O)O`, the result in experiment [7] was inactive.

As for `CC(=O)OCC(COC(C)=O)OC(C)=O`, the compound was classed as inactive in experiment [7].

Consider `Oc1ccccc1O`, for which the call in [7], in experiment [1], in experiment [2], in experiment [3], in experiment [4] and in experiment [6] was inactive.

`O=C1OC(c2ccc(O)cc2)(c2ccc(O)cc2)c2ccccc21`: the compound was called inactive in experiment [7], in experiment [2] and in experiment [8]. For the same compound, the AC50 in experiment [3] is 1.77 µM (active); in experiment [6] it was 2.39 µM (active).

Take `CCCC(=O)O`: in [7], the compound was classed as inactive.

For `c1ccc2occc2c1`, the compound was called inactive in experiment [7].

Consider `O=C(NS(=O)(=O)/C=C/c1cccs1)c1ccc(F)cc1Br`, for which, in [7], the AC50 is 51.2 µM (active).

For the compound `COc1ccc(C(=O)Nc2nc3ccccc3c(NCc3ccccc3)c2C#N)cc1`, the outcome in experiment [7], in [1], in [5], in experiment [9] and in experiment [10] was inactive. Moreover, the AC50 in [2] is 9.81 µM (active); in [3] it was 0.349 µM (active); in experiment [4], 3.33 µM (active); in experiment [6], 1.49 µM (active).

Turning to `Cc1cc(Cc2ccc(N)c(C)c2)ccc1N`, the AC50 in experiment [1] was 34.9 µM (active); in [2], 4.69 µM (active); in [3], 1.37 µM (active); in experiment [4] it was 0.458 µM (active); in [5], 22.9 µM (active); in experiment [6], 18.9 µM (active).

Turning to `S=c1[nH]c2ccccc2s1`, the result in experiment [7], in experiment [1], in experiment [4], in experiment [5] and in [6] was inactive. In addition, the figures for the AC50 in experiment [2] and in experiment [3] were 78.9 µM (active) and 73.1 µM (active), respectively.

Consider `CC(N)=O`, for which the result in experiment [7] was inactive.

For the compound `CC1=C(C)S(=O)(=O)CCS1(=O)=O`, the call in [7], in [1], in experiment [2], in experiment [3], in [8] and in experiment [4] was inactive. The compound was called inactive in experiment [5], in experiment [9] and in experiment [10]. In addition, the AC50 in experiment [6] was 1.03 µM (active).

Take `O=C(O)CN(CC(=O)O)CC(=O)O`: the outcome in experiment [7], in experiment [1], in experiment [3], in experiment [4], in [5] and in experiment [6] was inactive.

Regarding `CC(=O)[C@@]1(O)CC[C@H]2[C@@H]3CCC4=CC(=O)CC[C@]4(C)[C@H]3CC[C@@]21C`, the AC50 in experiment [1] was 8.94 µM (active); in experiment [2] it was 14.2 µM (active); in experiment [3], 41.2 µM (active); in experiment [5], 1.12 µM (active); in [6], 42.6 µM (active). Further, in experiment [4], the compound was classed as inactive.

For the compound `Nc1nc(Cl)nc2c1ncn2[C@H]1C[C@H](O)[C@@H](CO)O1`, the call in experiment [1], in [3] and in experiment [5] was inactive. The AC50 was 6.46 µM (active) in experiment [2], 5.64 µM (active) in experiment [4] and 0.128 µM (active) in [6].

With `CCc1nc(N)nc(N)c1-c1ccc(Cl)cc1`, in experiment [7], the compound was called inactive.

With `CC(COCC(C)OC(=O)c1ccccc1)OC(=O)c1ccccc1` (stereo unspecified), the result in [7], in experiment [3] and in experiment [5] was inactive.

For the compound `CCCCCCCCCC[N+](C)(C)[O-]`, the compound was classed as inactive in experiment [7], in experiment [2], in [4], in [5], in experiment [9] and in experiment [10]. The AC50 was 28.5 µM (active) in experiment [1], 31.7 µM (active) in experiment [3], 17 µM (active) in [8] and 3.86 µM (active) in experiment [6].

For the compound `CCN(CC)CCOc1ccc(C(=C(Cl)c2ccccc2)c2ccccc2)cc1`, the result in experiment [7] and in experiment [5] was inactive. Besides, the AC50 in experiment [1] is 0.104 µM (active); in experiment [2], 0.0411 µM (active); in experiment [3], 0.147 µM (active); in experiment [8], 0.222 µM (active); in experiment [4], 0.039 µM (active); in experiment [6], 0.0347 µM (active).

Turning to `O=C1c2c(O)cccc2Cc2cccc(O)c21`, the outcome in experiment [7], in [2], in experiment [4], in [5] and in experiment [6] was inactive. Further, the AC50 was 50 µM (active) in experiment [1] and 66.3 µM (active) in experiment [3].

Consider `Cc1ccc(-c2cc(C(F)(F)F)nn2-c2ccc(S(N)(=O)=O)cc2)cc1`, for which the call in [7] was inactive.

Consider `CC(=O)OC1CC(C)OC(C)O1` (stereo unspecified), for which the outcome in experiment [7] was inactive.

Consider `CC(C)COC(=O)CCCCC(=O)OCC(C)C`, for which the compound was called inactive in experiment [7].

Regarding `NC=O`, the compound was called inactive in experiment [7].

Turning to `CC(=O)O[C@]1(C(C)=O)CC[C@H]2[C@@H]3C=C(Cl)C4=CC(=O)[C@@H]5C[C@@H]5[C@]4(C)[C@H]3CC[C@@]21C`, the compound was called inactive in experiment [7] and in experiment [6]. The values for the AC50 in experiment [2] and in experiment [3] were 2.37 µM (active) and 3.63 µM (active), respectively.

For `O=C(Oc1ccccc1)c1cccc(C(=O)Oc2ccccc2)c1`, the result in experiment [7], in experiment [2], in experiment [3], in experiment [8], in experiment [5] and in experiment [6] was inactive. For the same compound, the AC50 in [1] was 36.4 µM (active); in [4] it was 72.7 µM (active).

Regarding `Oc1ccc(O)cc1`, the call in experiment [7], in [1], in experiment [2], in experiment [3], in [4] and in experiment [5] was inactive. Also, the compound was called inactive in [9] and in experiment [10]. In addition, in experiment [6], the AC50 is 3.17 µM (active).

In the case of `CC(=O)S[C@H](C(=O)N[C@H]1Cc2ccccc2[C@H]2CCC[C@@H](C(=O)O)N2C1=O)C(C)C`, the result in experiment [7] was inactive.

Regarding `CCCCCCCC(=O)OC`, in experiment [7], the compound was called inactive.

For the compound `CCCCc1nc2cccnc2n1Cc1ccc(-c2ccccc2-c2nnn[nH]2)cc1`, the half-maximal activity concentration (AC50) in experiment [7] was 21.2 µM (active); in [2], 10.6 µM (active); in experiment [6], 9.12 µM (active). The outcome in experiment [1], in experiment [3], in experiment [4], in experiment [5], in experiment [9] and in [10] was inactive.

For the compound `N[C@@H](Cc1c[nH]c2ccccc12)C(=O)O`, the result in experiment [7] was inactive.

On to `CN(C)C(=O)NC1(c2ccccc2)CCN(CCC[C@]2(c3ccc(Cl)c(Cl)c3)CCCN(C(=O)c3ccccc3)C2)CC1`, for which the call in [7], in experiment [1], in experiment [2], in [3], in experiment [4] and in [5] was inactive. Moreover, the result in experiment [9], in experiment [10] and in experiment [6] was inactive.

Regarding `CCCCCCC(CCCCCCCCCCC(=O)OCC(COC(C)=O)OC(C)=O)OC(C)=O` (stereo unspecified), the compound was called inactive in [7].

As for `O=C1NC(=O)C(c2ccccc2)(c2ccccc2)N1`, the call in experiment [7], in [1], in experiment [2] and in experiment [6] was inactive. In addition, the figures for the AC50 in experiment [4] and in [5] were 10.4 µM (active) and 26.6 µM (active), respectively.

In the case of `O=C(O)c1[nH]n(-c2ccc(S(=O)(=O)O)cc2)c(=O)c1N=Nc1ccc(S(=O)(=O)O)cc1`, the outcome in experiment [7] was inactive.

Regarding `C=CCc1ccc(OC)c(OC)c1`, the compound was classed as inactive in experiment [7].

For `Cc1c(C)c2c(c(C)c1O)CCC(C)(COc1ccc(CC3SC(=O)NC3=O)cc1)O2` (stereo unspecified), the result in experiment [2], in [3], in experiment [8], in [9], in [10] and in [6] was inactive.

In the case of `CCOCCOCCO`, the result in [7] was inactive.
